Read-outs that look alike come from different tables or passages of the source.
Key:
[1] = tested on: SgK110; settings: concentration: 1 μM, replicates: in singlicate; n = 1
[2] = tested on: T1, TAK1; settings: concentration: 1 μM, replicates: in singlicate; n = 1
T1 construct: gene MAP3K7

[3] = tested on: TAOK1; settings: concentration: 1 μM, replicates: in singlicate; n = 1
[4] = tested on: TAOK2; settings: concentration: 1 μM, replicates: in singlicate; n = 1
[5] = tested on: TAOK3; settings: concentration: 1 μM, replicates: in singlicate; n = 1
[6] = tested on: TBK1; settings: concentration: 1 μM, replicates: in singlicate; n = 1
[7] = tested on: TEC; settings: concentration: 1 μM, replicates: in singlicate; n = 1
[8] = tested on: TESK1; settings: concentration: 1 μM, replicates: in singlicate; n = 1
[9] = tested on: TGFBR1; settings: n = 1
[10] = tested on: TGFBR2; settings: concentration: 1 μM, replicates: in singlicate; n = 1
[11] = concentration: 1 μM, replicates: in singlicate
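Further: KINOMEscan kinase panel screen.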

Row | Compound | %Inh [1] | %Inh [2] | %Inh [3] | %Inh [4] | %Inh [5] | %Inh [6] | %Inh [7] | %Inh [8] | %Inh [9, 11] | %Inh [10] | %Inh ([9]; 1 µM)
1 | C[C@@H]1CCN(C(=O)CO)C[C@@H]1N(C)c1ncnc2[nH]ccc12 | 0% | 27% | 0% | 0% | 0% | 1% | 3% | 12% | 7% | 4% | –
2 | CS(=O)(=O)CCNCc1nc(-c2ccc3ncnc(Nc4ccc(OCc5cccc(F)c5)c(Cl)c4)c3c2)cs1.Cl [GW583340] | 0% | 0% | 0% | 0% | 0% | 14% | 0% | 80% | 0% | 0% | –
3 | CC(C)(C)c1ccc(-n2cnc3c(N)ncnc32)cc1 [SKF-97263] | 0% | 10% | 6% | 0% | 8% | 15% | 12% | 0% | 0% | 6% | –
4 | Cl.Cl.c1ccc(-c2cc3ccncc3cc2OC2CCNCC2)cc1 [GSK1122999] | 0% | 0% | 0% | 0% | 4% | 21% | 12% | 7% | 2% | 0% | –
5 | COc1ccc(Nc2nccc(N3CCC(NC(=O)Nc4ccc5c(c4)OCO5)C3)n2)cc1 (stereo not shown) [GSK1379745] | 2% | 0% | 0% | 0% | 0% | 18% | 9% | 12% | 8% | 0% | –
6 | N#Cc1ccc(Oc2ccc(Nc3ncnc4cc[nH]c34)cc2Cl)cc1 | 0% | 7% | 0% | 0% | 0% | 24% | 0% | 5% | 1% | 5% | –
7 | C[C@H]1CC[C@@H](C(=O)Nc2ccccc2)CN1c1cc(-c2ccc3c(N)n[nH]c3c2)nc(N)n1 [GSK2283293] | 0% | 0% | 0% | 0% | 0% | 7% | 11% | 26% | 14% | 0% | –
8 | Cc1ccc(NC(=O)c2cccc(C#N)c2)cc1-c1ccc(C(=O)Nc2ccncc2)cc1 [GSK1398463] | 3% | 0% | 0% | 23% | 3% | 20% | 11% | 0% | 0% | 0% | –
9 | Cc1ccc(C)c(NC(=O)NCCNc2ccnc(Nc3ccc(F)cc3)n2)c1 [GSK1379878] | 0% | 0% | 0% | 0% | 0% | 7% | 0% | 32% | 0% | 0% | –
10 | Oc1ccc2ncnc(Nc3ccc(OCc4ccccc4)cc3)c2c1 [GI262866] | 0% | 0% | 0% | 0% | 0% | 0% | 0% | 0% | 0% | 0% | –
11 | O=C(CCO)NCCn1ccc2ncnc(Nc3ccc(Oc4cccc(C(F)(F)F)c4)c(Cl)c3)c21 | 0% | 0% | 0% | 10% | 0% | 16% | 0% | 6% | 0% | 0% | –
12 | O=C(c1ccc(-c2cc(-c3c[nH]nc3-c3ccccn3)ccn2)cc1)N1CCCC1 [GW792479] | 6% | 0% | 0% | 45% | 0% | 59% | 8% | 20% | – | 39% | 93.6%
13 | COC(=O)c1cccc(NC(=O)NCCNc2ccnc(Nc3ccc(F)cc3)n2)c1 [GSK1379883] | 0% | 0% | 0% | 0% | 0% | 16% | 0% | 23% | 13% | 0% | –
14 | Nc1nc(-c2ccccn2)c(-c2ccnc3ccccc23)s1 [GW548057] | 0% | 20% | 0% | 0% | 0% | 12% | 8% | 0% | – | 50% | –
15 | COC(=O)c1c(-c2ccccc2)c2cc(Cl)ccc2c(=O)n1Cc1ccc(S(C)(=O)=O)cc1 | 46% | 17% | 0% | 0% | 0% | 20% | 0% | 0% | 7% | 5% | –
16 | Cl.c1ccc(Cn2ncc3cc(Nc4ncnc5ccccc45)ccc32)cc1 [GW273749] | 0% | 0% | 0% | 0% | 0% | 23% | 0% | 0% | 6% | 0% | –
17 | COc1ccc(-c2oc3ncnc(N)c3c2-c2ccc(OC)cc2)cc1 [SB-589132] | 0% | 0% | 0% | 0% | 0% | 0% | 15% | 36% | 7% | 12% | –
